Here are results for one compound from ChEMBL document CHEMBL1961873, “Compounds: GSK PKIS; Assays: Nanosyn kinase panel” (2012).

For assay [1], the target named is Sphingosine kinase 1 (Homo sapiens) (UniProt Q9NYA1). The following applies: at 1 µM.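 Also: mean SPHK1 inhibition value reported from the GSK PKIS kinase panel screen.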
Assay [2] concerns the target T1, Sphingosine kinase 2 (Homo sapiens) (UniProt Q9NRA0).
T1 sequence (whole entry): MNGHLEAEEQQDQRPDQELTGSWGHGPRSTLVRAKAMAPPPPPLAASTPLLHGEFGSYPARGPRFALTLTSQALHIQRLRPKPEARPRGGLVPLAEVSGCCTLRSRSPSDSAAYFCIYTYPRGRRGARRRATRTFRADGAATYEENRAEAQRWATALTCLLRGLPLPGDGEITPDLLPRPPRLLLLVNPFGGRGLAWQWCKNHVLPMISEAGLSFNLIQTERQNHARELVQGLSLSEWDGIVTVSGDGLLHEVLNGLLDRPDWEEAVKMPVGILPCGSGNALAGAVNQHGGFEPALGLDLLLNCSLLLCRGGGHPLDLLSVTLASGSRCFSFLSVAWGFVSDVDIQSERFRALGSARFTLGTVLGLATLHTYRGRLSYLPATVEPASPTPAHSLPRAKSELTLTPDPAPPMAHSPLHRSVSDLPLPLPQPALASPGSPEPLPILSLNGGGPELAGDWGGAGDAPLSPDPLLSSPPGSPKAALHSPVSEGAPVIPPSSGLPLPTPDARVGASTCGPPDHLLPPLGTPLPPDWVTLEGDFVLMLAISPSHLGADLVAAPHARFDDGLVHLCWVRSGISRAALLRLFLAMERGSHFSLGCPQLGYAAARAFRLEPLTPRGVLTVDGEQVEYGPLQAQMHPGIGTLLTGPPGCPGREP
The following applies: at 0.1 µM.

The target in assay [3] is T1, Sphingosine kinase 2 (Homo sapiens). Conditions: at 1 µM.
For assay [4], the target named is Casein kinase II subunit alpha (Homo sapiens) (UniProt P68400). Conditions: at 1 µM.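 Also: reported value is the mean CK2 inhibition.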
In assay [5] the target is T2, Inhibitor of nuclear factor kappa-B kinase subunit alpha (Homo sapiens) (UniProt O15111).
T2 sequence (whole entry): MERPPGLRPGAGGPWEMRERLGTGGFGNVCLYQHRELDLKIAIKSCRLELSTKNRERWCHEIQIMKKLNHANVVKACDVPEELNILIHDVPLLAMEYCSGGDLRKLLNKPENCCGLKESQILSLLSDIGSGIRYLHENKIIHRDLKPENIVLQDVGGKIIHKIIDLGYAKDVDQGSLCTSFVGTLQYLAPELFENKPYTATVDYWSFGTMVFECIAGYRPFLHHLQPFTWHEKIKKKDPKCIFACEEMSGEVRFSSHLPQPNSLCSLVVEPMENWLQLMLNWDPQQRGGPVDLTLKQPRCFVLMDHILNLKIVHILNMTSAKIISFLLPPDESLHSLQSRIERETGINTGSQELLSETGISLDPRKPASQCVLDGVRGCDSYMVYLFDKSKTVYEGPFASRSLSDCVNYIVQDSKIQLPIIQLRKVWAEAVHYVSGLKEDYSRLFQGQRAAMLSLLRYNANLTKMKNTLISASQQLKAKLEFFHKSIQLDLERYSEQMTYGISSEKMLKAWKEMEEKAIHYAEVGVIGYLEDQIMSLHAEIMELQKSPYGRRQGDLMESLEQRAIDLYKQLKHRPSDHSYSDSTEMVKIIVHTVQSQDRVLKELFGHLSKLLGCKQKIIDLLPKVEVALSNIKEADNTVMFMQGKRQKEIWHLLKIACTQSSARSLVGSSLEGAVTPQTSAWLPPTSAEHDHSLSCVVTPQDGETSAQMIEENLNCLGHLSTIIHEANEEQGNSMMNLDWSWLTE
Conditions: at 0.1 µM.

In assay [6] the target is T2, Inhibitor of nuclear factor kappa-B kinase subunit alpha (Homo sapiens). Conditions: at 1 µM.
The target of assay [7] is T3, Inhibitor of nuclear factor kappa-B kinase subunit beta (Homo sapiens) (UniProt O14920).
T3 sequence (whole entry): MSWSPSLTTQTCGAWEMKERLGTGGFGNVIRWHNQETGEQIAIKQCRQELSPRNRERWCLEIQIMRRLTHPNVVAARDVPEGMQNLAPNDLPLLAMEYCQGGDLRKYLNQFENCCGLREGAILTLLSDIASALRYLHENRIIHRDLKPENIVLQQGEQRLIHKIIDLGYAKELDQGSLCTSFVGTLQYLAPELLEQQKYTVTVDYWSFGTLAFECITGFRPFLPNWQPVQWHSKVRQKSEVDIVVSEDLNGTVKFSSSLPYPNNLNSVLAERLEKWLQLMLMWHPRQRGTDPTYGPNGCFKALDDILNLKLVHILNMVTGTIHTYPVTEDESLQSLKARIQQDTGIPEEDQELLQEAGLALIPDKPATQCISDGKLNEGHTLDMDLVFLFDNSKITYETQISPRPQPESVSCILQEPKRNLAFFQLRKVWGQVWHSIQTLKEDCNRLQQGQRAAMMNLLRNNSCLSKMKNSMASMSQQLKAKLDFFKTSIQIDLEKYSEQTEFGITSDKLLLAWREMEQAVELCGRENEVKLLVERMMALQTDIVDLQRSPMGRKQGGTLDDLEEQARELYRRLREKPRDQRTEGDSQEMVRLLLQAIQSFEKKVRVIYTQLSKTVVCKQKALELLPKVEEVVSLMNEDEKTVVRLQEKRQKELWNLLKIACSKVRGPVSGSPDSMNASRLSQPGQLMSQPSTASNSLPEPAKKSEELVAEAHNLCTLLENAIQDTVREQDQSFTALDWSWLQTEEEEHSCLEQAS
Conditions: at 0.1 µM.

Assay [8] deals with T3, Inhibitor of nuclear factor kappa-B kinase subunit beta (Homo sapiens). Conditions: at 1 µM.
In assay [9] the target is T4, Inhibitor of nuclear factor kappa-B kinase subunit epsilon (Homo sapiens) (UniProt Q14164).
T4 sequence (whole entry): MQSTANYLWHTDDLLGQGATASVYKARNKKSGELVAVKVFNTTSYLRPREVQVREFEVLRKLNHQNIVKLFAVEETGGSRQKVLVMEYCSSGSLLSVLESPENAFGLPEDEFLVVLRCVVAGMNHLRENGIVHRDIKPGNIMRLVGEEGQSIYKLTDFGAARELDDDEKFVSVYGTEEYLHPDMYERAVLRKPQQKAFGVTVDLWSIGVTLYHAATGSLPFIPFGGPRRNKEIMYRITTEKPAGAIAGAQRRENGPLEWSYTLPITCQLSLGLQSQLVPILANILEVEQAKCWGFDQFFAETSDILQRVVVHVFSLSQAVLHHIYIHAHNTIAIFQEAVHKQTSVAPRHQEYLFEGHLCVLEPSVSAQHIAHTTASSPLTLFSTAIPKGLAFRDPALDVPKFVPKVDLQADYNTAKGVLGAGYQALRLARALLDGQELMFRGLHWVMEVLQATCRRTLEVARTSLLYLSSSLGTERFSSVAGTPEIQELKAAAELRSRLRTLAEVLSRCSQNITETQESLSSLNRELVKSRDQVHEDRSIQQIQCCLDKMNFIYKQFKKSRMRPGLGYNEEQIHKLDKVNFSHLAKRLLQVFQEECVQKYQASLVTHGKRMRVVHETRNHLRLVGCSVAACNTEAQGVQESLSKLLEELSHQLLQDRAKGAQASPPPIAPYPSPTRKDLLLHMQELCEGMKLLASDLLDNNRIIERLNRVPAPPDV
The following applies: at 0.1 µM.

Assay [10] concerns the target T4, Inhibitor of nuclear factor kappa-B kinase subunit epsilon (Homo sapiens). The following applies: at 1 µM.
Assay [11] concerns the target T5, Serine/threonine-protein kinase Nek1 (Homo sapiens) (UniProt Q96PY6).
T5 sequence (whole entry): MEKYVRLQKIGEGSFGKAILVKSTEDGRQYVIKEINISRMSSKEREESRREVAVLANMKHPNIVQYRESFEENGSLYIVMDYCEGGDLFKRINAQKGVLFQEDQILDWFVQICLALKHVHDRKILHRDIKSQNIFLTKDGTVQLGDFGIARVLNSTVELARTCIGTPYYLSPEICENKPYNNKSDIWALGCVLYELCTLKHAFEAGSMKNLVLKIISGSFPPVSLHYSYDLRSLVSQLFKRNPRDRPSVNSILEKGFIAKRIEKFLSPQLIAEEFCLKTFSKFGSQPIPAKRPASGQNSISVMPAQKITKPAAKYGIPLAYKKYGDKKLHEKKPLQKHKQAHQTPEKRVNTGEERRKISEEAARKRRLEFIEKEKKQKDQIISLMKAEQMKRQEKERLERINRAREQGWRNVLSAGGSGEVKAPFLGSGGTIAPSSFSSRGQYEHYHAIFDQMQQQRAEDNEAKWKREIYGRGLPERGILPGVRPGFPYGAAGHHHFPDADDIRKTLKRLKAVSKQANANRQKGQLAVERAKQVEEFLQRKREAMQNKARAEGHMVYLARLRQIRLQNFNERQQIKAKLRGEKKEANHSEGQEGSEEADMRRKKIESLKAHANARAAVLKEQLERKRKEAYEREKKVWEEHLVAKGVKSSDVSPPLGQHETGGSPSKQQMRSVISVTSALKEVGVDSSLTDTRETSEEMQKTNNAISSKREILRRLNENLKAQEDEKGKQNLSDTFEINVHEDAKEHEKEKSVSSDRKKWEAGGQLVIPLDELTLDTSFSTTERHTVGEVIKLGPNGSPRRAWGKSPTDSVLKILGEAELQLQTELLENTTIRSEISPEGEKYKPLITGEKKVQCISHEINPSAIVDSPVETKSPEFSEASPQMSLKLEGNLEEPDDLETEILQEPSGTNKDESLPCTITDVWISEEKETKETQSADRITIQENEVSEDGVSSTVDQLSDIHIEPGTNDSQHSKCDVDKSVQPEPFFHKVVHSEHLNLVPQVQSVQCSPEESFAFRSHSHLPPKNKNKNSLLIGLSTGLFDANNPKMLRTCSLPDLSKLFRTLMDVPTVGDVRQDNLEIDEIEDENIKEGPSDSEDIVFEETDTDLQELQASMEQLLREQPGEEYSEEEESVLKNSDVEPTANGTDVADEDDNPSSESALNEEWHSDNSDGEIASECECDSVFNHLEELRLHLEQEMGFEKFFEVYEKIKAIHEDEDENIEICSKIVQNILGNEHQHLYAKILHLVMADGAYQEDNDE
Conditions: at 0.1 µM.

Assay [12] has as its target T5, Serine/threonine-protein kinase Nek1 (Homo sapiens). The following applies: at 1 µM.
Assay [13] has as its target T6, Serine/threonine-protein kinase Nek2 (Homo sapiens) (UniProt P51955).
T6 sequence (whole entry): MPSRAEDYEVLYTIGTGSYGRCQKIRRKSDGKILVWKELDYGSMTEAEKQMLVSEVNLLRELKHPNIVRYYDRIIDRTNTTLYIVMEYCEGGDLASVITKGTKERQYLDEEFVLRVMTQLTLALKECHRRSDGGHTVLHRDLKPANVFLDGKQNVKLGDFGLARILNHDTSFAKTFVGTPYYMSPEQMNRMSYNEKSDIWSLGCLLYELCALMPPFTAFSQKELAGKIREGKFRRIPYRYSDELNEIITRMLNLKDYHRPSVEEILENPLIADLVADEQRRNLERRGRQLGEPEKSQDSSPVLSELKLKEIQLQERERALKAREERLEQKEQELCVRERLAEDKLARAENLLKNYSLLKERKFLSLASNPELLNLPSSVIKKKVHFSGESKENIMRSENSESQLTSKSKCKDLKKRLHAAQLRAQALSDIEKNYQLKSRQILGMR
The following applies: at 0.1 µM.

Assay [14] deals with T6, Serine/threonine-protein kinase Nek2 (Homo sapiens). Conditions: at 1 µM.
The target of assay [15] is Serine/threonine-protein kinase Nek6 (Homo sapiens) (UniProt Q9HC98). The following applies: at 0.1 µM.
Assay [16] shares this target. The following applies: at 1 µM.
In assay [17] the target is Serine/threonine-protein kinase Nek7 (Homo sapiens) (UniProt Q8TDX7). The following applies: at 0.1 µM.
Assay [18] has the same target. The following applies: at 1 µM.
Assay [19] has as its target T7, Serine/threonine-protein kinase Nek9 (Homo sapiens) (UniProt Q8TD19).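 Also: reported value is the mean percent inhibition of NEK9.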
T7 sequence (whole entry): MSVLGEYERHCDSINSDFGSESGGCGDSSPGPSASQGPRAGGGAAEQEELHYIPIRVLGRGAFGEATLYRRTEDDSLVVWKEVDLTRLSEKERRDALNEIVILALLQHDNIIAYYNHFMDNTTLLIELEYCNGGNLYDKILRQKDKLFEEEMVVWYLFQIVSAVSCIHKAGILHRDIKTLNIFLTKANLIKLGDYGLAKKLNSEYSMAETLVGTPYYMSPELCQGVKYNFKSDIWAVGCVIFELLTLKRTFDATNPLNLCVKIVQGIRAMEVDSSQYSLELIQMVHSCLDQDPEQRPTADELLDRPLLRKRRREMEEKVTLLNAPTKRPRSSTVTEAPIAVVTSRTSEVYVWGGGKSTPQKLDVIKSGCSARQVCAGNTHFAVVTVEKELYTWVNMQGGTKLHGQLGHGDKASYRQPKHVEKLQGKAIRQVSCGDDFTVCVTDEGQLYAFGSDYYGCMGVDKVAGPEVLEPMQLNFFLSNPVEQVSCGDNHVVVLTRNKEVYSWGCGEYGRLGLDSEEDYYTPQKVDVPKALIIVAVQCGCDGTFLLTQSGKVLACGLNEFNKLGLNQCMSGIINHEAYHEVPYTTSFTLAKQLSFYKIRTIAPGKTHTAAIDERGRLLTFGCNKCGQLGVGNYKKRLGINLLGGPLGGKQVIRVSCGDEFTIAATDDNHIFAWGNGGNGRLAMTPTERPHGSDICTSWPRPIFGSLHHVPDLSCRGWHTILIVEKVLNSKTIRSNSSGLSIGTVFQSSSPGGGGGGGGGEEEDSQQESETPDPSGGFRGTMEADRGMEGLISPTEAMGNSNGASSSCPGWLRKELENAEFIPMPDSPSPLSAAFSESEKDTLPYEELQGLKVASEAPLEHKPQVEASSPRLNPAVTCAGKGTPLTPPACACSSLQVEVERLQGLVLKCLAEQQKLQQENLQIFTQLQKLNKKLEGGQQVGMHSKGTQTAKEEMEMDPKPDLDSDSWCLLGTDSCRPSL
The following applies: at 0.1 µM.

Chain of Serine/threonine-protein kinase Nek7 (Homo sapiens) (Q8TDX7 whole entry, looked up): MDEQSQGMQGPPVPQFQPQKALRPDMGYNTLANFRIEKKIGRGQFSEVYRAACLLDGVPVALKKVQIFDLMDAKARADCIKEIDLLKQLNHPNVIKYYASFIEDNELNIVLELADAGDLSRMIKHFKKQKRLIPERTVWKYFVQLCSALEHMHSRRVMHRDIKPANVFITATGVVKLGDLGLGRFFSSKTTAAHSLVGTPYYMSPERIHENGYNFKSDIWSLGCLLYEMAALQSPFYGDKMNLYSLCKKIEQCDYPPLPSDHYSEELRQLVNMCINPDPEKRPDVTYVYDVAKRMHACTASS
Chain of Serine/threonine-protein kinase Nek6 (Homo sapiens) (Q9HC98 whole entry): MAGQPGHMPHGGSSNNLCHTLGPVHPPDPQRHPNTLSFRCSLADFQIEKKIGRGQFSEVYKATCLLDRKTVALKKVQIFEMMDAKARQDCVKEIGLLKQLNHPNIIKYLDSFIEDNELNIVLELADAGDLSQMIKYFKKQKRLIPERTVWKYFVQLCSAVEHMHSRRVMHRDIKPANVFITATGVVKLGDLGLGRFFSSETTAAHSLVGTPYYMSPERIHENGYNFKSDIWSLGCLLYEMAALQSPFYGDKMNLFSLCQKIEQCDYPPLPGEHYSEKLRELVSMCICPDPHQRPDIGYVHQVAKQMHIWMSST
Chain of Sphingosine kinase 1 (Homo sapiens) (Q9NYA1 whole entry): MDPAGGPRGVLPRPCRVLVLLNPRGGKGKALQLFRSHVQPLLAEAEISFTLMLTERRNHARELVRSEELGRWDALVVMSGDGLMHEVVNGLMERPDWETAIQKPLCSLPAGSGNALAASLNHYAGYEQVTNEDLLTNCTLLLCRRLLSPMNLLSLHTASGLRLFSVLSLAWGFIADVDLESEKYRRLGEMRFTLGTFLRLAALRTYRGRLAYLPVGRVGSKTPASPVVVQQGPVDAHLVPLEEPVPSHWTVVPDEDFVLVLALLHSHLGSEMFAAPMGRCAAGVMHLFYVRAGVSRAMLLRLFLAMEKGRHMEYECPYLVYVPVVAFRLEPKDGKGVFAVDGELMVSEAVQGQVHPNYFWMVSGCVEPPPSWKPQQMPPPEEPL
Chain of Casein kinase II subunit alpha (Homo sapiens) (P68400 whole entry, looked up): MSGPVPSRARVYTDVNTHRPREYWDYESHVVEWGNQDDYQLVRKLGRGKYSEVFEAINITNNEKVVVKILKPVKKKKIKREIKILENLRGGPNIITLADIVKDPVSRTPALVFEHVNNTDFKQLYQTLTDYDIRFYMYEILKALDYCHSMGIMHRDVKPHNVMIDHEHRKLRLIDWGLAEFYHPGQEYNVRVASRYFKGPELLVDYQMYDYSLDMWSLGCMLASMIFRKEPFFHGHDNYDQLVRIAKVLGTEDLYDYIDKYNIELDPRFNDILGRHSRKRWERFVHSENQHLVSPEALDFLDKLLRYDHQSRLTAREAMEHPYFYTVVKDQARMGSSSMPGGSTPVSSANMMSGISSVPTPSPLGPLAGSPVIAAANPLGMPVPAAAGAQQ

A word on the inhibition: it is the change of the read-out against control, counted positive when it falls. For `CS(=O)(=O)CCNCc1cc(-c2cc3c(Nc4ccc(OCc5cccc(F)c5)c(Cl)c4)ncnc3s2)cs1`, the inhibition in assay [1] was 3.45%; in [2] it was -0.27%; in assay [3], 0.36%; in assay [4], 2.87%; in assay [5], 10.9%; in assay [6] it was 9.95%. The inhibition in assay [7] amounted to 7.54%; in [8], 6.76%; in [9], 6.48%; in assay [10], 4.64%; in assay [11] it was 3.08%; in [12] it was 5.81%. Further, the inhibition was 6.26% in assay [13]; 6.31% in [14]; 1.2% in assay [15]; 3.03% in assay [16]; 4.02% in assay [17]; 8.5% in assay [18]. Also, in [19], the inhibition amounted to 9.93%.
